Counter-ions that a name gives are not always drawn.
tested on: replication-induced senescent mouse newborn dermal fibroblasts (NBF); assay: relative cell viability of senescent cells (fraction); higher = less killing of senescent cells; conditions: 1 µM; 3 days
Description: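 Replication-induced senescent newborn mouse skin fibroblasts (NBFs) in 24-well plates were treated with a Selleck FDA-approved drug library at 1 µM for 3 days.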

Compound	relative cell viability
Cn1c(=O)c2c(ncn2CC(O)CO)n(C)c1=O (stereo unspecified) [Dyphylline]	0.335
CNCc1ccc(-c2[nH]c3cc(F)cc4c3c2CCNC4=O)cc1	0.0458
CC/C(=C(/CC)c1ccc(O)cc1)c1ccc(O)cc1 [Diethylstilbestrol]	1.06
Clc1ccccc1C(c1ccccc1)(c1ccccc1)n1ccnc1 [Clotrimazole]	1.01
CCOc1nc2cccc(C(=O)O)c2n1Cc1ccc(-c2ccccc2-c2nnn[nH]2)cc1 [Candesartan]	1.02
Nc1ccn([C@@H]2O[C@H](CO)[C@@H](O)C2(F)F)c(=O)n1 [Gemcitabine]	0.11
COc1ccc([C@]2(C#N)CC[C@@H](C(=O)O)CC2)cc1OC1CCCC1 [Cilomilast]	0.332
CCCNC(C)C(=O)Nc1ccccc1C (stereo unspecified) [Prilocaine]	0.827
CC(C)OC(=O)C(C(=O)OC(C)C)=C1SC=CS1 [Malotilate]	1.04
COC(=O)N[C@H](C(=O)N1CCC[C@H]1c1ncc(-c2ccc(-c3ccc(-c4cnc([C@@H]5CCCN5C(=O)[C@@H](NC(=O)OC)C(C)C)[nH]4)cc3)cc2)[nH]1)C(C)C	0.545
COc1cc2nccc(Oc3ccc(NC(=O)C4(C(=O)Nc5ccc(F)cc5)CC4)cc3)c2cc1OC	0.453
C[C@H](Cn1cnc2c(N)ncnc21)OCP(=O)(O)O [Tenofovir]	0.893
CNC(=O)c1ccc2cc([C@@]3(O)CCn4cncc43)ccc2c1 [TAK-700 (Orteronel)]	0.282
Cn1c(=O)c2[nH]cnc2n(C)c1=O [Aminophylline]	0.98
COc1cc(/C=C/C(=O)CC(=O)/C=C/c2ccc(O)c(OC)c2)ccc1O [Curcumin]	0.768
COc1ccccc1OCCNCC(O)COc1cccc2[nH]c3ccccc3c12 (stereo unspecified) [Carvedilol]	1.14
Nc1cccc2c1C(=O)N(C1CCC(=O)NC1=O)C2=O (stereo unspecified) [Pomalidomide]	1.19
Clc1ccc(Nc2nnc(Cc3ccncc3)c3ccccc23)cc1 [Vatalanib (PTK787) 2HCl]	0.741

Compound	relative cell viability
Nc1nc(=O)[nH]cc1F [Flucytosine]	0.996
CN(C)CCc1c[nH]c2ccc(C[C@H]3COC(=O)N3)cc12 [Zolmitriptan]	0.999
O=S(=O)(O)CCSSCCS(=O)(=O)O [Dimesna]	0.736
CC1(C)O[C@@H]2C[C@H]3[C@@H]4CCC5=CC(=O)C=C[C@]5(C)[C@H]4[C@@H](O)C[C@]3(C)[C@]2(C(=O)CO)O1 [Desonide]	1.14
CC(=O)Nc1ccc(O)cc1 [Acetaminophen]	0.803
O=NN(CCCl)C(=O)NC1CCCCC1 [Lomustine]	1.02
N=C(N)NC(=O)c1nc(Cl)c(N)nc1N [Amiloride HCl]	0.768
O=c1[nH]c(=O)n([C@H]2C[C@H](O)[C@@H](CO)O2)cc1I [Idoxuridine]	0.949
Cc1ccnc2c1NC(=O)c1cccnc1N2C1CC1 [Nevirapine]	1.02
CCCCC(=O)O[C@]1(C(=O)CO)[C@@H](C)C[C@H]2[C@@H]3CCC4=CC(=O)C=C[C@]4(C)[C@@]3(F)[C@@H](O)C[C@@]21C [Betamethasone Valerate]	1.15
CO[C@H]1/C=C/O[C@@]2(C)Oc3c(C)c(O)c4c(O)c(c(/C=N/N5CCN(C6CCCC6)CC5)c(O)c4c3C2=O)NC(=O)/C(C)=C\C=C\[C@H](C)[C@H](O)[C@@H](C)[C@@H](O)[C@@H](C)[C@H](OC(C)=O)[C@@H]1C [Rifapentine]	0.659
OCCOCCN1CCN(C2=Nc3ccccc3Sc3ccccc32)CC1 [Quetiapine Fumarate]	1.13
N#C[C@@H]1C[C@@H]2C[C@@H]2N1C(=O)[C@@H](N)C12CC3CC(CC(O)(C3)C1)C2 [Saxagliptin]	0.999
O=S(=O)(O)CCS [Mesna]	1.04
CC(C)CN(C[C@@H](O)[C@H](Cc1ccccc1)NC(=O)O[C@H]1CO[C@H]2OCC[C@H]21)S(=O)(=O)c1ccc(N)cc1 [Darunavir Ethanolate]	0.839
C[C@]12CC[C@@H]3c4ccc(O)cc4CC[C@H]3[C@@H]1CCC2=O [Estrone]	1
Cc1ccc(C(=O)N(CCCN)[C@@H](c2nc3cc(Cl)ccc3c(=O)n2Cc2ccccc2)C(C)C)cc1	1.13
CCCCC1=NC2(CCCC2)C(=O)N1Cc1ccc(-c2ccccc2-c2nnn[nH]2)cc1 [Irbesartan]	0.868

Reference: the supplement of paper PMC7184167
